The panel holds about 83,000 compounds, 20% with a hit somewhere; the sample as a whole holds those more often.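 Note: values are percent growth. 100 is the growth of untreated cells, values between 100 and 0 indicate rising inhibition; between -100 and 0 indicates cell death.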 Activity calls are given as the source filed them. Rule for the calls: active = growth percent below 10; inactive = the rest.

The test system of this experiment is HL-60(TB) leukemia. Put plainly: NCI-60 one-dose screen, 48 h (100 = growth as untreated, 0 = no growth, -100 = all killed). The note with it: 10 µM unless noted.
As to `c1ccc(CNc2ncnc3scc(-c4cccs4)c23)nc1`, the growth was 58.2% (inactive).

In the case of `NNc1ncnc2c1ncn2C1OC(CO)C(O)C1O` (stereo not given), the growth is 34.8% (inactive).

As for `COc1cc(-c2cc(/C=C3\C(=O)Nc4ccccc43)[nH]n2)cc(OC)c1OC`, the growth was -12.1% (active).

With `C=C1C(=O)O[C@H]2[C@H]1CC/C(Cn1cc(-c3ccccc3)nn1)=C\CC[C@@]1(C)O[C@@H]21`, the growth was -28.9% (active).

With `O=S(=O)(Nc1ccsc1-c1nc(-c2ccccc2)no1)c1cc(Cl)cc(Cl)c1`, the growth was 119% (inactive).

Take `CCOP(=O)(OCC)/C(=C\N1C(=O)CC(=O)NC1=S)C(=O)OC`: the growth was 103% (inactive).

With `COc1cc2cc(OC(C)=O)c3cc4c(cc3c2c(OC)c1OC)OCO4`, the growth is 96.6% (inactive).

Consider `COc1ccc2c(c1)C(=O)c1c-2c(=O)n(CCCCCCC(=O)NO)c2ccccc12`, for which the growth was 12.7% (inactive).

On to `COc1ccc(/C=C2/C(=O)Nc3cc(Cl)c(-c4csc(N)n4)cc32)cc1`, for which the growth is 8.08% (active).

For `Cc1cc2cccnc2c2ncccc12`, the growth is -11.4% (active).

On to `CCOC(=O)Nc1nc2ccc(SCC(C)C)cc2s1`, for which the growth is 11.6% (inactive).

For the molecule `CC1=CC(=O)CC(C)(C)[C@@]1(O)/C=C/[C@@H](C)O`, the growth was 110% (inactive).

For `O=C1c2cccc3c([N+](=O)[O-])ccc(c23)C(=O)N1CCCCl`, the growth is -25.4% [100 µM] (active).

For `CNc1ncc2cc(-c3cc(NC(=O)NCCC(C)(C)C)c(F)cc3C)c(C)nc2n1`, the growth was 6.32% (active).

Take `CCN(CC)CCN1C(=O)c2c(c3c4ccccc4[nH]c3c3[nH]c4ccccc4c23)C1=O`: the growth is 98.7% (inactive).

Take `COc1ccc(-c2nsc3c2NC(=O)CC3c2cccc(F)c2)cc1` (stereo not given): the growth is 39.2% (inactive).

With `CCN1C(=O)N(CC)C2C1NN=c1s/c(=C\c3ccccc3)c(=O)n12` (stereo not given), the growth was -45.3% (active).

Take `Nc1cccc(S(=O)(=O)c2cccc(N)c2)c1`: the growth is -10.6% (active).

For the molecule `N=C(N)c1ccc(-c2ccc(-c3cc(Cl)cc(Cl)c3)s2)s1`, the growth was -67.9% (active).

As for `COc1ccc(/C=C/c2nc(Nc3ccc(S(=O)(=O)Nc4cc(C)on4)cc3)c3ccccc3n2)cc1`, the growth is 80.9% (inactive).

`CCCC#CCN(CC)CC`: the growth was 96.6% (inactive).

In the case of `Cc1ccc(N(C(=O)CCc2c[nH]c3ccccc23)[C@H](C(=O)Nc2ccc(Cl)cc2)c2cccc([N+](=O)[O-])c2)cc1`, the growth was 70.7% (inactive).

As to `COCCn1cc(-c2nc(-c3c[nH]c4ncccc34)cs2)c2ccccc21`, the growth was 76.9% (inactive).

Turning to `O=C(Nc1cccc2c1CCCC2)c1cc2ccccc2cc1O`, the growth is 14.9% (inactive).

In the case of `CN1CCN(CC(=O)N(C)c2ccc(N=C(c3ccccc3)c3c(O)[nH]c4ccc([N+](=O)[O-])cc34)cc2)CC1`, the growth is 53.5% (inactive).

For the molecule `CN(C)CCCC1(c2ccc(F)cc2)OCc2cc(-c3ccc4cc[nH]c4c3)ccc21` (stereo not given), the growth is 27.6% (inactive).

For the molecule `COC(=O)c1nc(-c2ccccc2)oc1S(=O)(=O)n1nc(C)cc1N`, the growth is 7.17% (active).

As for `COc1cc(/C=C/C(=O)N2CCN(C(=O)c3cc(OC)c(OC)c(OC)c3)CC2)ccc1OCCCN1C(=O)c2cccc3cccc(c23)C1=O`, the growth was 56.7% (inactive).

As to `C/C(=N\Nc1cc(C)c2cc(C)ccc2n1)c1ccccn1`, the growth was -54.9% (active).

In the case of `Nc1ccc(C2=NN(c3ccccc3)C(c3ccc(Cl)cc3)C2)cc1` (stereo not given), the growth was 59.6% (inactive).

As to `Cc1nc2ccccc2n1C(=O)C[C@@H]1NC(=S)NC1=O`, the growth was 101% (inactive).

Take `CC/C(Cc1ccccc1)=C(\c1ccc(OCCN2CCCC2)cc1)c1ccc(OC(C)=O)cc1`: the growth was 71.3% (inactive).

For `O=C1C(=O)c2c(nc3ccc(C(F)(F)F)cn23)-c2ccccc21`, the growth was -47% (active).

For `COc1ccc(C2=NN(C(=O)COc3ccc(Cl)cc3)C(O)(c3cc(F)c(Cl)cc3Cl)C2)cc1` (stereo not given), the growth is 95% (inactive).

On to `O=C(NC1CC1)c1cc2n(n1)CC(c1ccccc1)N2` (stereo not given), for which the growth was 107% (inactive).

For the molecule `CCNc1nc2c(cnn2C)c(=O)[nH]1`, the growth was 94.3% (inactive).

Take `NC1=CSC2=N/C(=C\c3ccc(Cl)cc3)C(=O)N12`: the growth was 39.9% (inactive).

As for `Cc1ccc(Cc2c(C=O)nc(N)[nH]c2=O)c2ccccc12`, the growth is 36.1% (inactive).

With `CCCCCCCCCCCCCCCC(=O)OC[C@@]1(O)C[C@@]23CC[C@@H]4C(C)(C)[C@H](O)CC[C@@]4(C)[C@@H]2CC[C@H]1C3`, the growth is 101% (inactive).

Turning to `OCCn1cc(-c2nc(-c3c[nH]c4ncccc34)cs2)c2cc(F)ccc21`, the growth was 60.3% (inactive).

For the origin of these results see PubChem BioAssay (NCI).
